# Shown are actives, neighbours in structure and some others; about 18% of the full set was active somewhere.
# LDHA inh – qHTS assay for inhibitors of human lactate dehydrogenase; purified LDHA, NADH/diaphorase-resazurin fluorescence; hits give low values; L-lactate dehydrogenase A chain (Homo sapiens), P00338; activity change, % (values are at about 110 or 230 µM); 480,000 tested, 0.15% active; in the data active = activity change below about -30%; inconclusive = mostly about -25% to -30%;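 note: plate controls were DMSO wells for no effect and wells without enzyme for full effect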
#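 Human LDH5 at 2 nM final in Tris HCl pH 7.4 with 0.06 mM NADH and 0.2 mM pyruvate, reacted 5 minutes at room temperature. Remaining NADH coupled via diaphorase/resazurin; resorufin fluorescence read at 0 and 20 minutes, normalized to enzyme-free and DMSO wells.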
# RORgamma inh – qHTS for inhibitors of ROR gamma transcriptional activity; Drosophila S2 Gal4-RORgamma UAS-luciferase reporter, 20 h; Potency, µM (doses to about 53.6 µM), for the others: at the top dose activity change, negative = inhibition, actives largely listed as inhibitors; AID 2551, 2010; 310,000 tested, 5.4% active; note: potency is the fitted concentration of half-maximal effect; nearly all actives have a fitted effect of over 60% in size
# Target sequence (P51450 whole entry, looked up, the tested form may be a part): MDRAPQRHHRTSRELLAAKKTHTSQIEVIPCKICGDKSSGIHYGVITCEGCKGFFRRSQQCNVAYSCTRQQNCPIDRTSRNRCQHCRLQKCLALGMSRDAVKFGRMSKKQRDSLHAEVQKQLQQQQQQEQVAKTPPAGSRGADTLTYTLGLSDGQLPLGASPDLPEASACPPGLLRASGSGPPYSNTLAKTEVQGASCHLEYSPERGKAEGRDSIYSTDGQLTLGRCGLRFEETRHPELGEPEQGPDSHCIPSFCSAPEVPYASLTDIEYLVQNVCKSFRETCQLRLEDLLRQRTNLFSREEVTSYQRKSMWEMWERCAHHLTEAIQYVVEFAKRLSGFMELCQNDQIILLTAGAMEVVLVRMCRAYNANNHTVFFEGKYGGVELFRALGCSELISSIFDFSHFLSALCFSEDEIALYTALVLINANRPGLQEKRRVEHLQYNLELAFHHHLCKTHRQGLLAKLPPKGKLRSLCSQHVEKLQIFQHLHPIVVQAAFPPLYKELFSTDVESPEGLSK
#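 Using a luciferase readout, inhibitors were identified by reduced reporter activity in Drosophila cells coexpressing a copper-inducible Gal4–ROR gamma fusion and UAS-driven Photinus luciferase, incubated 20 hr after 700 uM copper sulfate.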
# VP16 counter – VP16 counterscreen qHTS for inhibitors of ROR gamma transcriptional activity. Drosophila S2 Gal4-VP16 UAS-luciferase, luminescence, 20 h. AID 2546, 2010. Potency, µM (titrated, usually from 53.6 µM), for the others: at the highest dose activity, negative = inhibition, most hits filed as inhibitors. 310,000 tested, 3.5% active;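 note: Gal4-VP16 expression switched on by copper sulfate through the metallothionein promoter; potency is the fitted concentration of half-maximal effect; nearly all actives have a fitted effect of over 50% in size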
# TDP1 cell noCPT – qHTS for Inhibitors of human tyrosyl-DNA phosphodiesterase 1 (TDP1): qHTS in cells in absence of CPT | DT40 Tdp1-/- hTDP1 cells, no CPT, ATP luminescence, 48 h | Potency, µM (series often up to 46.2 µM), for inactives: top-dose activity change, negative = growth inhibition, most hits filed as inhibitors | 420,000 tested, 15% active | AID 686978, 2013; note: potency is the fitted concentration of half-maximal effect; nearly all actives have a fitted effect of over 55% in size
#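 Chicken DT40 Tdp1-/- cells complemented with human TDP1, screened without camptothecin (DMSO vehicle only), 400 cells/well. Compounds pin-transferred, cells incubated at 37 °C for at least 48 hr. Growth read as ATP-dependent luminescence (CellTiter-Glo, 30 min at RT).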
# TDP1 cell CPT – qHTS for Inhibitors of human tyrosyl-DNA phosphodiesterase 1 (TDP1): qHTS in cells in presence of CPT; chicken DT40 Tdp1-/-;hTDP1 cells + 20 nM CPT, ATP luminescence, 48 h; Potency, µM (top dose mostly 46.2 µM), without a hit: at the top dose activity change, negative = growth inhibition, usual class: inhibitors; 420,000 tested, 12% active; AID 686979, 2013; note: potency is the fitted concentration of half-maximal effect; nearly all actives have a fitted effect of over 55% in size
#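 Chicken DT40 Tdp1-/- cells complemented with human TDP1, 400 cells/well, exposed to compounds plus 20 nM camptothecin for at least 48 h at 37 C; viability read as ATP content by CellTiter-Glo luminescence.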
# IL1B secr inh – qHTS for Inhibitors of Inflammasome Signaling: IL-1-beta AlphaLISA Primary Screen | AID 743279, 2014 | activity change, % at 57.5 µM | 360,000 tested, 4.7% active | THP-1 LPS/ATP IL-1B secretion, AlphaLISA, 16 h; hits give low values; in the data active = activity change below about -50%; inconclusive = mostly about -30% to -49%
#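 Secreted IL-1B measured by AlphaLISA bead assay after 16 h compound exposure of THP-1 cells; compounds (final up to 57.5 uM) added 1 h before LPS (250 ng/mL) and ATP (1.25 mM) stimulation; lower signal means less secretion.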
# Starred values were filed as active, the others as inactive; ? = inconclusive; nt = not tested or not shown; [ ] = dose if it differs, or a comment. Unless noted, calls come from the whole dose curve; as a rule, active = well fitted curve in the direction sought with a large enough effect; inconclusive = small, poorly fitted or top-dose-only effect, or another doubt; inactive = no such curve, though single readings can be large; an effect the other way counts as inactive or inconclusive. Unless noted, % is set by controls: 0 for no effect and ±100 for the full control effect.
SMILES,LDHA inh,RORgamma inh,VP16 counter,TDP1 cell noCPT,TDP1 cell CPT,IL1B secr inh
COc1ccc(NC(=O)CN2CCN(CC(=O)Nc3ccccc3OC)CC2)c(OC)c1,-3,-1%,-23%,-8%,-4%,18
CC(=O)Nc1cc(-c2ccc(C(=O)N3CCOCC3)cc2)cn2c(-c3ccc(C(C)=O)cc3)cnc12,-1,nt,nt,12µM*,26µM*,-19
CC(Oc1ccccc1)C(=O)Nc1ccccc1C(=O)OCc1cc(=O)n2nc(C(C)C)sc2n1 (stereo unspecified),-11,nt,nt,21µM*,?,nt
O=C(COC(=O)/C=C/c1cccc2cccnc12)Nc1ccc(O)cc1,1,nt,nt,nt,nt,nt
Cc1ccc(N(CC(=O)NCC(O)c2ccccc2)S(=O)(=O)c2ccc(C)cc2)cc1 (stereo unspecified),-4,8%,0%,-23%,-1%,-94*
Cc1cccc(-c2noc(C34CC5CC(CC(C5)C3)C4)n2)c1,2,nt,nt,nt,nt,nt
Cc1cc(NC(=O)CSc2nc(NC3CC3)c3ccccc3n2)no1,-5,nt,nt,nt,nt,nt
COc1ccc2cc(C(=O)N3CCN(c4ccccc4O)CC3)c(C)nc2c1,5,nt,nt,nt,nt,nt
CCOC(=O)Cc1csc(/N=C/c2c(O)n(-c3ccc(C)cc3C)c(=O)c3ccccc23)n1,0,10%,0%,16µM*,?,-13
CCOC(=O)C1CCN(C(=O)C2CCN(c3nn4c(=O)cc(C)nc4s3)CC2)CC1,-18,-7%,-12%,12%,-15%,5
C=CCn1c(N2CCN(Cc3ccccc3)CC2)nc2c1c(=O)n(C)c(=O)n2C,1,nt,nt,nt,nt,nt
C#CCOCCOCCOCCNc1nc(N2CCN(C(=O)[C@H]([C@@H](C)CC)n3cc([C@@H](N)Cc4ccc(O)cc4)nn3)CC2)nc(N2CCN(C(=O)[C@H](Cc3cc4ccccc4[nH]3)n3cc([C@@H](N)CC(C)C)nn3)CC2)n1,6,nt,nt,?,23µM*,-17
COC(=O)C1=CN(Cc2ccc(OC)c(OC)c2)C=C(C(=O)OC)C1c1ccccc1F,-3,?,-9%,?,?,13
O=C(c1cccc(-c2nnc(-c3ccccc3)o2)c1)N1CCCCCC1,-4,-12%,4%,14µM*,?,-14
CCCCCCOc1ccc(N2C(=O)CC(N3CCN(CCN=CC4C(=O)CC(C)(C)CC4=O)CC3)C2=O)cc1 (stereo unspecified),-2,3%,5%,23µM*,?,21
COc1cccc(CCNc2ncnc3c2nnn3C)c1,-5,nt,nt,8.2µM*,?,nt
Cn1c(=O)c2c(nc(SCC(=O)Nc3ccccc3F)n2Cc2ccccc2F)n(C)c1=O,3,nt,nt,2.9µM*,-27%,nt
CCc1ccc(OCC(=O)NCCN(C)C)c(Br)c1,-6,-5%,-7%,5%,-4%,-16
Cc1ccc(C(=O)CNc2ccccc2C)cc1,-2,-29%,-5%,-9%,1%,-28
Cc1ccc(S(=O)(=O)N2CCCCC2C(=O)N2CCCCCC2)cc1 (stereo unspecified),-5,nt,nt,nt,nt,nt
CNc1cnc(-c2ccc(O)c(OC)c2)cn1,2,nt,nt,?,16µM*,-61*
O=C(Nc1ccc(N2CCOCC2)nc1)c1ccc(C(F)(F)F)cc1,-1,-1%,7%,?,2%,27
COc1ccc(-n2nnc3c(SCC(=O)Nc4ccc5c(c4)OCCO5)ncnc32)cc1,nt,7.9µM*,?,nt,nt,nt
CCOC(=O)N1CCN(C(=O)C(C)N(c2ccc(Oc3ccccc3)cc2)S(C)(=O)=O)CC1 (stereo unspecified),-4,-9%[0.365 µM],nt,13µM*,?,-30

# Bioassay records deposited in PubChem BioAssay by National Center for Advancing Translational Sciences (NCATS).
